# According to PubChem BioAssay (Tox21):
# Results filed as inconclusive are left out. A call without a number means that no potency is given here. Activity calls are given as the source filed them. Calls come from the whole dose curve; as a rule, active = well fitted inhibition curve with a large enough effect in the signal ratio in the repeat runs; inconclusive = weak or mixed curves, or effect the other way; inactive = flat fitted curve, though single readings scatter; the % refers to the signal ratio.
# Assay: qHTS assay for small molecule disruptors of the mitochondrial membrane potential (AID 720635)
# Conditions: HepG2 mitochondrial membrane potential, Mito-MPS dye ratio; series mostly up to 83.2 µM
# Text: U.S. Tox21 Program National Center for Advancing Translational Sciences [NCATS] NIH Chemical Genomics Center [NCGC] U.S. Environmental Protection Agency [EPA] National Institutes of Environmental Health Sciences [NIEHS] National Toxicology Program [NTP] U.S. Food and Drug Administration [FDA] Tox21 Assay Overview: Mitochondrial membrane potential (MMP), one of the parameters for mitochondrial function, is generated by mitochondrial electron transport chain that creates an electrochemical gradient by a series of redox reactions. This gradient drives the synthesis of ATP, a crucial molecule for various cellular processes. Measuring MMP in living cells is commonly used to assess the effect of chemicals on mitochondrial function. […] The dye accumulates in the mitochondria of healthy cells as aggregates, with red fluorescence. The mitochondrial potential collapses and the dye can no longer accumulate in the mitochondria and remains in the cytoplasm in monomers, with green fluorescence.
# Tox21 Assay Protocol Summary: 2,000 HepG2 cells in 5 uL/well were dispensed into black, clear-bottom 1536-well plates using a Multidrop Combi (Thermo Scientific) dispenser. The assay plates were incubated overnight at 37C to allow cells to attach to the wells, followed by the transfer of 23 nL compound or DMSO vehicle by a pin tool (Kalypsys). The plates were incubated for 1 hr at 37C and 5% CO2, followed by the addition of 5 uL of 2X Mito-MPS dye (BD Biosciences) into each well using Flying Reagent Dispenser (Aurora Discovery) and then following 30 min incubation at 37C. Fluorescence intensity (490nm excitation and 535nm emission for monomers; and 540nm excitation and 590nm emissions for aggregates) was measured using an Envision plate reader.
# Potency is the fitted concentration of half-maximal effect.
row,SMILES,Potency
1,CC(C)(C)c1cc(CO)cc(C(C)(C)C)c1O,49.5 µM (active)
2,O=C(NN1CCCC1)NS(=O)(=O)c1ccc(Cl)cc1,inactive
3,O=C(O)Cn1c(C(=O)Nc2nc(-c3ccccc3Cl)cs2)cc2ccccc21,26.6 µM (active)
4,NC(N)=NN=C(/C=C/c1ccc([N+](=O)[O-])o1)/C=C/c1ccc([N+](=O)[O-])o1,2.66 µM (active)
5,Cc1ccc(C(N)=O)cc1N,inactive
6,CC/C(=C\C(=N/O)C(N)=O)C(C)[N+](=O)[O-] (stereo not given),inactive
7,Cc1c(Cn2ccnc2)c2ccccc2n1CCC(=O)O,inactive
8,O=[N+]([O-])c1cccc(Cl)c1Cl,inactive
9,CCCCCCCCCCCCCCCC(=O)OC/C=C(C)/C=C/C=C(C)/C=C/C1=C(C)CCCC1(C)C,inactive
10,CC(=O)SCc1ccco1,inactive
11,CCCCOCCOCCOCCOCCO,inactive
12,CC(C)(C)C1CCCCC1O (stereo not given),inactive
13,CC(=O)CC(=O)c1ccccc1,inactive
14,CC1(C)CCC(C)(C)c2cc(NC(=O)c3ccc(C(=O)O)cc3)ccc21,24.8 µM (active)
15,COc1ccccc1OC(=O)Oc1ccccc1OC,inactive
16,Nc1nc(CC(=O)O)cs1,inactive
17,CCCCCCCCCCCCC(=O)O,inactive
18,Cc1cc(CC(=O)O)c(C)n1-c1ccc(Cl)cc1,inactive
19,CCCOc1ccc2nc(NC(=O)OC)[nH]c2c1,inactive
20,O=C(O)[C@@H]1[C@H]2C[C@H]3c4[nH]c5ccccc5c4CCN3C[C@@H]2CC[C@@H]1O,11.4 µM (active)

row,SMILES,Potency
1,CC[C@@H]1C[C@H](N(Cc2cc(C(F)(F)F)cc(C(F)(F)F)c2)C(C)=O)c2cc(C(F)(F)F)ccc2N1C(=O)OC(C)C,4.33 µM (active)
2,CCOc1ccc2[nH]cc(C(=O)NCc3ccccc3)c(=O)c2n1,8.63 µM (active)
3,O=c1[nH]cnc2ccccc12,inactive
4,NC(=S)N/N=C/c1cccnc1,inactive
5,CC(C)c1ccc2c(C(C)C)cc(C(C)C)c(S(=O)(=O)O)c2c1,inactive
6,CCN(CC)C(C)=O,inactive
7,OCC1CC2CC1C1CCC(CO)C21 (stereo not given),inactive
8,Oc1ccc(Cc2ccccc2)cc1,14.2 µM (active)
9,COCCOCCOCCOCCOC,inactive
10,Cc1ccc(C(=O)C(C)CN2CCCCC2)cc1 (stereo not given),inactive
11,Nc1ccc(C(=O)Nc2ccccc2N)cc1,13.3 µM (active)
12,O=C1[C@H](CC[C@H](O)c2ccc(F)cc2)[C@@H](c2ccc(O)cc2)N1c1ccc(F)cc1,23.7 µM (active)
13,CCCCCCCC/C=C\CCCCCCCC(N)=O,48.5 µM (active)
14,O=C(c1ccccc1)c1ccc2n1CCC2C(=O)O (stereo not given),inactive
15,Cc1ccc(C(C)c2ccc(C)c(C)c2)cc1C,inactive
16,O=C(Cl)c1ccc([N+](=O)[O-])cc1,inactive
17,N=C(N=C(N)N)N1CCOCC1,inactive
18,O=CNc1ccccc1,inactive
19,CC(O)C1CCCCC1 (stereo not given),inactive
20,CC(C)CCCC(C)CCO (stereo not given),inactive
